{"source": "PubChem BioAssay AID2650", "about": "(Broad Institute, 2010)", "note": "Hit rate of the full screen: of about 320,000 compounds, about 320 (0.1%) were called active.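 How the source made its calls: active means more than half of replicates show inhibition above 20%; inconclusive means some but at most half of replicates above 20% inhibition; inactive means no replicate shows inhibition above 20%.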 Only a selection was taken, and actives are over-represented in it overall."}
{"molecular_target": "Glycogen synthase kinase-3 alpha (Homo sapiens) (UniProt P49840)", "sequence (P49840 whole entry, looked up)": "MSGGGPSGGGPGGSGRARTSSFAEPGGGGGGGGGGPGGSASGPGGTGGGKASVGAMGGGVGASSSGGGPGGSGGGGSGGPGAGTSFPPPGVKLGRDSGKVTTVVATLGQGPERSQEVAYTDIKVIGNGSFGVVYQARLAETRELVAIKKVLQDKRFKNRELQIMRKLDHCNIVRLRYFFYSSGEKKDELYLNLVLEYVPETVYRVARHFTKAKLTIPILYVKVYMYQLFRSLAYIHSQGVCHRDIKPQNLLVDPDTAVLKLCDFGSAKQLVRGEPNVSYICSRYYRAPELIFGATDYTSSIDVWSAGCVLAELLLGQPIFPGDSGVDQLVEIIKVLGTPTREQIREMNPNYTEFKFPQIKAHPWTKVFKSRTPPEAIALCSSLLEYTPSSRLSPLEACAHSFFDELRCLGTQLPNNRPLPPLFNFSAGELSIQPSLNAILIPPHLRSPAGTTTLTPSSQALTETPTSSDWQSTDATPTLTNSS", "test": "blockers of GSK3A enzyme activity – biochemical, luminescence, cell-free homogeneous, HTS, primary screen (AID 2650);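 further: GST-tagged GSK-3 alpha with peptide substrate and 25 µM ATP; 0% = DMSO neutral wells and 100% = GW8510 positive control wells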", "details": "GSK-3 alpha kinase, ADP-Glo luminescence, 60 min; at 10 µM; active compounds read high"}
{"smiles": "CCc1ccccc1NC(=O)CSc1nnc(-c2ccncc2)o1", "inhibition": "0.246% (inactive)"}
{"smiles": "O=C(O)C1CCCN(CCC=C(c2ccccc2)c2ccccc2)C1", "note": "(stereo not given)", "inhibition": "-1.79% (inactive)"}
{"smiles": "CN1C(=O)[C@H]2[C@@H](C3CC3)N3C(=O)CN(Cc4ccccc4)C(=O)[C@@]3(C)[C@H]2C1=O", "inhibition": "-0.57% (inactive)"}
{"smiles": "CC(C)(C)OC(=O)C[C@@H]1C/C=C\\C[C@H](CC(=O)N[C@@H](CO)Cc2ccccc2)C(=O)N[C@H](Cc2ccccc2)COC1=O", "inhibition": "0.493% (inactive)"}
{"smiles": "C/C(=N\\NC(=O)Cc1ccccc1[N+](=O)[O-])c1cccnc1", "inhibition": "-3.03% (inactive)"}
{"smiles": "Cn1c(SCC(=O)Nc2nccs2)nnc1-c1cccnc1", "inhibition": "2.04% (inactive)"}
{"smiles": "COC(=O)C1=C[C@@H](C(=O)OC)[C@@H]2C3=C(C(=O)[C@]2(C)NC(=O)c2ccccc2)[C@H](C)n2c(=O)n(C)c(=O)n2[C@@H]3C1", "inhibition": "-1.38% (inactive)"}
{"smiles": "Cc1cc(/C=N/Nc2ccc([N+](=O)[O-])cn2)c(C)n1-c1cccc(C(=O)O)c1", "inhibition": "26.6% (inactive)"}
{"smiles": "O=C(Nc1cccc(Cl)c1N1CCOCC1)c1ccc2c(c1)OCCO2", "inhibition": "3.78% (inactive)"}
{"smiles": "COc1ccc(C(=O)NCc2ccccc2C)cc1S(=O)(=O)NC1CCCC1", "inhibition": "-2.96% (inactive)"}
{"smiles": "COc1cc(/C=N\\Nc2ccc([N+](=O)[O-])cn2)ccc1OCC(=O)O", "inhibition": "71.1% (active)"}
{"smiles": "COc1ccc(Cc2n[nH]c(=S)n2NC(=O)Nc2ccc(C)cc2)cc1", "inhibition": "-4.11% (inactive)"}
{"smiles": "O=C(Nc1cccc(Cl)c1N1CCOCC1)c1cccnc1", "inhibition": "1.42% (inactive)"}
{"smiles": "O=C(COC(=O)Cc1ccc(Br)cc1)Nc1ccc(N2CCOCC2)cc1", "inhibition": "-2.2% (inactive)"}
{"smiles": "CC1CCCCC1NC(=O)CCS(=O)(=O)c1cccc2nonc12", "note": "(stereo not given)", "inhibition": "-1.36% (inactive)"}
{"smiles": "CCc1ccc(C(=O)COC(=O)c2ccco2)cc1", "inhibition": "-0.284% (inactive)"}
{"smiles": "NC1=NC[C@@H](Cc2ccc(O)cc2)N1CC1CCCCC1", "inhibition": "1.17% (inactive)"}
{"smiles": "CC(C)NC(=O)NNc1c(Cl)cncc1Cl", "inhibition": "2.22% (inactive)"}
{"smiles": "CCOC(=O)CCCCCC(=O)Nc1ccc2c(c1)CC(=O)N([C@@H](C)CO)C[C@H](C)[C@@H](CN(C)Cc1ccccc1)O2", "inhibition": "-2.38% (inactive)"}
{"smiles": "CC1CCc2c(nc3ncnn3c2Nc2ccc(OC(F)(F)F)cc2)C1", "note": "(stereo not given)", "inhibition": "3.32% (inactive)"}
{"smiles": "COCCNc1nc(N)c([N+](=O)[O-])c(N2CCCCCC2)n1", "inhibition": "1.39% (inactive)"}
{"smiles": "Cc1ccc(S(=O)(=O)NCC2CCC(C(=O)N3CCOCC3)CC2)cc1", "note": "(stereo not given)", "inhibition": "-1.46% (inactive)"}
{"smiles": "Cc1cc(C)nc(SC2CCCCC2NS(=O)(=O)c2ccc(Cl)cc2)n1", "note": "(stereo not given)", "inhibition": "-2.34% (inactive)"}
{"smiles": "COC(=O)c1sc(N)c(C(=O)OC)c1COC(=O)CNS(=O)(=O)c1ccc(C)cc1", "inhibition": "-5.73% (inactive)"}
{"smiles": "O=S(N1CCCCCC1)C12CC3CC(CC(C3)C1)C2", "note": "(stereo not given)", "inhibition": "-2.72% (inactive)"}
{"smiles": "Nc1nc(NCCCN2CCOCC2)nc(Nc2ccccc2)c1[N+](=O)[O-]", "inhibition": "90.9% (active)"}
{"smiles": "O=C(Nc1ccc(S(=O)(=O)N2CCCCC2)cc1)C1CC(=O)N(c2ccc(F)cc2)C1", "note": "(stereo not given)", "inhibition": "0.943% (inactive)"}
{"smiles": "CCOCC(=O)Nc1ncc(S(=O)(=O)c2ccc([N+](=O)[O-])cc2)s1", "inhibition": "-1.6% (inactive)"}
{"smiles": "NNC(=O)c1nnn(-c2nonc2N)c1CN1CCCC1", "inhibition": "23.2% (inactive)"}
{"smiles": "CN(C)C(=O)CCC(=O)N1CCCCC1C(=O)Nc1ccc(Oc2ccccc2F)cc1", "note": "(stereo not given)", "inhibition": "-0.0266% (inactive)"}
{"smiles": "OCCCNc1nccc(-c2cc(Nc3cccc(Cl)c3)ncn2)n1", "inhibition": "89.3% (active)"}
{"smiles": "COc1ccc(/C=C/C(=O)OCC(=O)NC2CCCCCC2)cc1OC", "inhibition": "-0.779% (inactive)"}
{"smiles": "CCCCCN(C(=O)NC(=O)Nc1ccccc1OC)S(C)(=O)=O", "inhibition": "-0.679% (inactive)"}
{"smiles": "CC(C)c1nc(SCC(=O)NC(=O)NC(C)(C)C)n[nH]1", "inhibition": "-2.13% (inactive)"}
{"smiles": "c1ccc(-n2nc3ccccc3n2)cc1", "inhibition": "-1.52% (inactive)"}
{"smiles": "O=C(NCCCN1CCCC1=O)C(=O)NCC1OCCN1S(=O)(=O)c1ccc(Br)cc1", "note": "(stereo not given)", "inhibition": "-1.8% (inactive)"}
{"smiles": "O=C(CCNS(=O)(=O)c1ccc(Br)s1)NCc1ccccc1Cl", "inhibition": "0.12% (inactive)"}
{"smiles": "COc1ccc(S(=O)(=O)N(C)C[C@H]2Oc3c(NC(=O)Nc4ccc5c(c4)OCO5)cccc3C(=O)N([C@H](C)CO)C[C@@H]2C)cc1", "inhibition": "-2.73% (inactive)"}
{"smiles": "CC(=O)Nc1ccc(NC(=O)CC2CCCC2)cc1", "inhibition": "0.623% (inactive)"}
{"smiles": "Cc1ccc(C)c(NC(=O)COC(=O)c2nn(C)c(=O)c3ccccc23)c1", "inhibition": "-0.308% (inactive)"}
{"smiles": "CCN(CC)CCOC(=O)c1ccc(NC(=O)CNC(=O)c2ccccc2)cc1", "inhibition": "-1.2% (inactive)"}
{"smiles": "O=C(NCc1nnc(SCC(=O)N2CCC(Cc3ccccc3)CC2)o1)c1ccco1", "inhibition": "-0.692% (inactive)"}
{"smiles": "CC[C@H](C)C(=O)N[C@H]1CCCN1C(=O)/C=C/c1ccccc1", "inhibition": "-0.364% (inactive)"}
{"smiles": "Cc1ccc(N(Cc2ccccc2O)C(=O)c2ccccc2F)cc1", "inhibition": "0.374% (inactive)"}
{"smiles": "CC(C)(C)c1cc(CN2CCN(CCC#N)CC2)cc(C(C)(C)C)c1O", "inhibition": "-0.131% (inactive)"}
{"smiles": "CC1=C(C(=O)NC2CC(C)(C)Cc3c2cnn3-c2ccc(C)cc2)OCCO1", "note": "(stereo not given)", "inhibition": "-2.77% (inactive)"}
{"smiles": "Brc1ccccc1CN1CCC(Cc2ccccc2)CC1", "inhibition": "-0.57% (inactive)"}
{"smiles": "Cc1ccccc1N(C(=O)Cc1cccs1)C(C(=O)NC1CCCCC1)c1cn(C)nc1C", "note": "(stereo not given)", "inhibition": "-1.17% (inactive)"}
{"smiles": "Cn1c(-c2ccc(F)cc2)cc2onc(-c3ccccc3Cl)c2c1=O", "inhibition": "-1.73% (inactive)"}
{"smiles": "CC(=O)N1CC(=O)N(CC(=O)Nc2ccc(Br)cc2)C1=S", "inhibition": "2.4% (inactive)"}
{"smiles": "CC(Sc1nc2cc(Cl)ccc2s1)C(=O)Nc1ccc2c(c1)OCO2", "note": "(stereo not given)", "inhibition": "-2.34% (inactive)"}
{"smiles": "CCCCOC(=O)Nc1sc2nc(C)cc(C)c2c1-n1cccc1", "inhibition": "3.59% (inactive)"}
{"smiles": "CCN(CC)N=Nc1cccc(NC(C)=O)c1", "inhibition": "2.05% (inactive)"}
{"smiles": "O=C(c1ccccc1F)N(Cc1ccccc1)Cc1ccccc1", "inhibition": "0.121% (inactive)"}
{"smiles": "CCn1c(SC)nc(O)c(C(c2ccc(OC)c(O)c2)c2c(O)nc(SC)n(CC)c2=O)c1=O", "inhibition": "-6.95% (inactive)"}
{"smiles": "COc1ccc(NC(=O)c2cc([N+](=O)[O-])ccc2NC(=O)CNC2CCCCC2C)c(OC)c1", "note": "(stereo not given)", "inhibition": "-2.82% (inactive)"}
{"smiles": "Nc1nc(SCC(=O)Nc2cc(C(F)(F)F)ccc2Cl)[nH]c(=O)c1NC(=O)c1ccco1", "inhibition": "0.858% (inactive)"}
{"smiles": "Nc1nonc1-n1nnc(C(=O)N/N=C\\c2ccncc2)c1CN1CCCCC1", "inhibition": "107% (active)"}
{"smiles": "CC(=O)N1CCc2cc(S(=O)(=O)NC3CCCCC3)ccc21", "inhibition": "1.13% (inactive)"}
{"smiles": "O=C(CSc1nc2nccnc2c(=O)n1Cc1cccs1)Nc1ccccc1F", "inhibition": "1.43% (inactive)"}
{"smiles": "Cn1c(=O)c2[nH]c(NCC3CCCO3)nc2n(-c2ccccc2)c1=O", "note": "(stereo not given)", "inhibition": "53.4% (active)"}
{"smiles": "Cc1ccc(C(=O)N/N=C\\c2cc(Br)c(Br)o2)cn1", "inhibition": "2.23% (inactive)"}
{"smiles": "CCn1cc(S(=O)(=O)c2cccc(C)c2)c(=O)c2cc(F)c(N3CCN(C)CC3)cc21", "inhibition": "-1.82% (inactive)"}
{"smiles": "O=C(CN(C(=O)c1nsc(Cl)c1Cl)c1cccc(F)c1)NC1CCCC1", "inhibition": "-1.81% (inactive)"}
{"smiles": "CC1(C)Cc2nc3sc4c(SCC(=O)NC(c5ccccc5)c5ccccc5)ncnc4c3cc2CO1", "inhibition": "19.1% (inactive)"}
{"smiles": "CS(=O)(=O)N(CC(=O)Nc1ccc(Cl)c(Cl)c1)C1CCCCC1", "inhibition": "-0.751% (inactive)"}
{"smiles": "O=C(CN1CCN(c2ccc(O)cc2)CC1)NC1CCCc2ccccc21", "note": "(stereo not given)", "inhibition": "-2.3% (inactive)"}
{"smiles": "Cc1cc2cc3c(cc2nc1SCC(=O)Nc1c(C)cccc1C)CCC3", "inhibition": "-3.92% (inactive)"}
{"smiles": "CCCCN(CCCC)CCC(O)c1cc2c(Cl)cc(Cl)cc2c2cc(C(F)(F)F)ccc12", "note": "(stereo not given)", "inhibition": "-3.02% (inactive)"}
{"smiles": "N#Cc1ccccc1CN1C(=O)S/C(=C/c2cccn2-c2cccc(C(=O)O)c2)C1=O", "inhibition": "3.06% (inactive)"}
{"smiles": "Cc1noc(COc2ccccc2OCc2onc(C)c2Cl)c1Cl", "inhibition": "-1.26% (inactive)"}
{"smiles": "CCNc1nc(N)nc(Oc2ccc(OCC)nn2)n1", "inhibition": "3.16% (inactive)"}
{"smiles": "CS(=O)(=O)N(CC(=O)NC1CCCC1)Cc1ccc(F)cc1", "inhibition": "10.3% (inactive)"}
{"smiles": "CN(CC1CCCN(CCc2cccc(C(F)(F)F)c2)C1)C(=O)c1ccc2nc[nH]c2c1", "note": "(stereo not given)", "inhibition": "2.9% (inactive)"}
{"smiles": "O=[N+]([O-])c1ccc(NCCCN2CCOCC2)c(Cl)c1", "inhibition": "-0.912% (inactive)"}
{"smiles": "OCCCNc1nc(-c2ccccc2)c2cc(Cl)ccc2n1", "inhibition": "1.49% (inactive)"}
{"smiles": "CC1=C(C(=O)OC2CCCCC2)C(c2ccccc2F)NC(=O)N1", "note": "(stereo not given)", "inhibition": "-2.54% (inactive)"}
{"smiles": "CCC(C)NCCOCCOc1ccc(Br)cc1C", "note": "(stereo not given)", "inhibition": "-0.652% (inactive)"}
{"smiles": "CCCc1cc(=O)[nH]c(SCC(=O)Nc2ccc(S(=O)(=O)N3CCCC3)cc2)n1", "inhibition": "-3.71% (inactive)"}
{"smiles": "Oc1ccc(-c2nncn2-c2ccccc2)cc1", "inhibition": "53.7% (active)"}
{"smiles": "CCCn1c(N)c(N(CCOC)C(=O)C2CCCC2)c(=O)[nH]c1=O", "inhibition": "-0.139% (inactive)"}
{"smiles": "OC(COCC1COc2ccccc2O1)CN1CCN(c2ccc(F)cc2)CC1", "note": "(stereo not given)", "inhibition": "-3.09% (inactive)"}
{"smiles": "O=C1c2ccccc2C2=Nc3ccccc3SC(c3ccccc3F)C12", "note": "(stereo not given)", "inhibition": "-0.696% (inactive)"}
{"smiles": "COCCNC(=S)N(CCc1c(C)[nH]c2ccc(C)cc12)Cc1cccnc1", "inhibition": "-0.86% (inactive)"}
{"smiles": "COc1ccc2c(c1)O/C(=C\\c1ccccc1O)C2=O", "inhibition": "-3.6% (inactive)"}
{"smiles": "CC(C)c1nnc(NC(=O)COC(=O)/C=C/c2ccc([N+](=O)[O-])cc2)s1", "inhibition": "0.211% (inactive)"}
{"smiles": "OCCC1CN(Cc2cccc(OC3CCCC3)c2)CCN1Cc1ccsc1", "note": "(stereo not given)", "inhibition": "-2.02% (inactive)"}
{"smiles": "OCCC1CN(Cc2ccccc2-c2ccco2)CCN1Cc1ccsc1", "note": "(stereo not given)", "inhibition": "-0.178% (inactive)"}
{"smiles": "N#Cc1c(-c2ccccc2)cc(-c2ccccc2)nc1SCC(=O)O", "inhibition": "-8.49% (inactive)"}
{"smiles": "O=c1cc(C(F)(F)F)[nH]c(=O)n1C1CCCCC1", "inhibition": "-7.78% (inactive)"}
